Assay results as given in paper PMC5540273 (PLoS ONE, 2017).

system: T1, MEK1; settings: concentration: 1 μM,replicates: in singlicate; n = 1
T1 construct: gene MAP2K1
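Note: KINOMEscan kinase panel screen.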

| Compound | %Inh |
| --- | --- |
| CCN(CC)CCOc1ccc(Nc2ncc3cc(-c4c(Cl)cccc4Cl)c(=O)n(C)c3n2)cc1 [SB-601273] | 98.1% |
| CNC(=O)c1ccccc1Sc1ccc2c(/C=C/c3ccccn3)n[nH]c2c1 | 0% |
| C[C@@H](Oc1cc(-c2cnn(C3CCNCC3)c2)cnc1N)c1c(Cl)ccc(F)c1Cl | 12% |
| C[C@@H]1CCN(C(=O)CC#N)C[C@@H]1N(C)c1ncnc2[nH]ccc12 | 0% |
| Cl.Cl.NC[C@H](CC1CCCCC1)NC(=O)c1cc(Br)c(-c2ccnc3[nH]ccc23)s1 [GSK1581427] | 0% |
| C=CC(=O)Nc1cc2c(Nc3ccc(F)c(Cl)c3)ncnc2cc1OCCCN1CCOCC1 [GW781483] | 38% |
| COc1ccc(C[C@@H](CN)NC(=O)c2cc(Br)c(-c3ccnc4[nH]ccc34)s2)cc1.Cl.Cl [GSK1389063] | 1% |
| Cc1cc(C(=O)Nc2ccc(Oc3ccc4nc(NC(=O)C5CC5)cn4n3)cc2)nn1-c1ccccc1 | 0% |
| CCN(CC)CCCCNc1ncc2cc(-c3c(Cl)cccc3Cl)c(NC(=O)NC(C)(C)C)nc2n1 | 23% |
| CN(C)CC(O)COc1ccc(Nc2nccc(-c3cnn4nc(N5CCOCC5)ccc34)n2)cc1 (centres unmarked) [GW767488] | 24% |
| Cc1ccc(-n2nc(C(C)(C)C)cc2NC(=O)Nc2ccc(OCCN3CCOCC3)c3ccccc23)cc1 [GW839464] | 0% |
| CC(C)N1C(=O)Cc2cc(Nc3ncc(C(F)(F)F)c(NCc4cccc(S(C)(=O)=O)c4)n3)ccc21 | 27% |
| C[C@H]1Oc2cc(cnc2N)-c2c(nn(C)c2C#N)CN(C)C(=O)c2ccc(F)cc21 | 0% |
| CN(C)CCOc1ccc(-c2cc(-c3c[nH]nc3-c3ccccn3)ccn2)cc1 [GW835314] | 0% |
| Cl.Cl.NC[C@H](Cc1ccc(C(F)(F)F)cc1)NC(=O)c1cc(Br)c(-c2ccnc3[nH]ccc23)s1 [GSK1487252] | 0% |
| CCn1c(-c2nonc2N)nc2c(C#CC(C)(C)O)nc(OCCN)cc21.Cl.Cl [GSK902056] | 0% |
| Cl.Cl.Nc1nc(-c2ccc3c(N)n[nH]c3c2)cc(N2CCCC(NC(=O)c3ccccc3)C2)n1 (centres unmarked) [GSK2286775] | 0% |
| Nc1nc(Nc2ccccc2)cc(-c2ccc3c(N)n[nH]c3c2)n1 [GSK2225749] | 0% |
| O=C(NCCNc1ccnc(NCc2ccc(F)cc2)n1)c1cc2ccccc2s1 [GSK1379944] | 0% |
| CC(C)Nc1cc(-c2ccc3c(N)n[nH]c3c2)nc(N)n1 [GSK2221681] | 0% |
| Cl.Oc1cc(-c2nc(-c3ccccc3)[nH]c2-c2ccncc2)ccc1Cl [SB-386023] | 0% |
| Cc1n[nH]c2ccc(-c3cc(OC[C@@H](N)Cc4ccccc4)cnc3-c3ccoc3)cc12.O=C(O)C(F)(F)F.O=C(O)C(F)(F)F [GSK507358] | 37% |
| Cc1ccc2c(-c3ccncc3)c(-c3ccc(F)cc3)nn2c1.Cl [GW461484] | 0% |
| Cc1occc1-c1nc(N)c(OC[C@@H](N)Cc2c[nH]c3ccccc23)cc1-c1cc2c(C)n[nH]c2cn1 [GSK1660450] | 0% |
| NC(=O)c1cc(-c2ccccc2)cc2c(C3CCNCC3)c[nH]c12 [GSK301362] | 0% |
| Cc1cc2cn[nH]c2cc1-c1cccc2c(N)c(C(N)=O)nnc12 | 28% |
| O=C(NCCCN1CCOC1=O)c1cnc(NCc2cc(Cl)ccc2Cl)nc1NC1CCCC1 | 0% |

system: T2, MEK2; settings: concentration: 1 μM,replicates: in singlicate; n = 1
T2 construct: gene MAP2K2

| Compound | %Inh |
| --- | --- |
| CCN(CC)CCOc1ccc(Nc2ncc3cc(-c4c(Cl)cccc4Cl)c(=O)n(C)c3n2)cc1 [SB-601273] | 98.7% |
| CNC(=O)c1ccccc1Sc1ccc2c(/C=C/c3ccccn3)n[nH]c2c1 | 0% |
| C[C@@H](Oc1cc(-c2cnn(C3CCNCC3)c2)cnc1N)c1c(Cl)ccc(F)c1Cl | 20% |
| C[C@@H]1CCN(C(=O)CC#N)C[C@@H]1N(C)c1ncnc2[nH]ccc12 | 0% |
| Cl.Cl.NC[C@H](CC1CCCCC1)NC(=O)c1cc(Br)c(-c2ccnc3[nH]ccc23)s1 [GSK1581427] | 0% |
| C=CC(=O)Nc1cc2c(Nc3ccc(F)c(Cl)c3)ncnc2cc1OCCCN1CCOCC1 [GW781483] | 63% |
| COc1ccc(C[C@@H](CN)NC(=O)c2cc(Br)c(-c3ccnc4[nH]ccc34)s2)cc1.Cl.Cl [GSK1389063] | 22% |
| Cc1cc(C(=O)Nc2ccc(Oc3ccc4nc(NC(=O)C5CC5)cn4n3)cc2)nn1-c1ccccc1 | 17% |
| CN(C)CC(O)COc1ccc(Nc2nccc(-c3cnn4nc(N5CCOCC5)ccc34)n2)cc1 (centres unmarked) [GW767488] | 34% |
| Cc1ccc(-n2nc(C(C)(C)C)cc2NC(=O)Nc2ccc(OCCN3CCOCC3)c3ccccc23)cc1 [GW839464] | 0% |
| CC(C)N1C(=O)Cc2cc(Nc3ncc(C(F)(F)F)c(NCc4cccc(S(C)(=O)=O)c4)n3)ccc21 | 47% |
| C[C@H]1Oc2cc(cnc2N)-c2c(nn(C)c2C#N)CN(C)C(=O)c2ccc(F)cc21 | 30% |
| CN(C)CCOc1ccc(-c2cc(-c3c[nH]nc3-c3ccccn3)ccn2)cc1 [GW835314] | 18% |
| Cl.Cl.NC[C@H](Cc1ccc(C(F)(F)F)cc1)NC(=O)c1cc(Br)c(-c2ccnc3[nH]ccc23)s1 [GSK1487252] | 0% |
| CCn1c(-c2nonc2N)nc2c(C#CC(C)(C)O)nc(OCCN)cc21.Cl.Cl [GSK902056] | 0% |
| Cl.Cl.Nc1nc(-c2ccc3c(N)n[nH]c3c2)cc(N2CCCC(NC(=O)c3ccccc3)C2)n1 (centres unmarked) [GSK2286775] | 0% |
| Nc1nc(Nc2ccccc2)cc(-c2ccc3c(N)n[nH]c3c2)n1 [GSK2225749] | 9% |
| O=C(NCCNc1ccnc(NCc2ccc(F)cc2)n1)c1cc2ccccc2s1 [GSK1379944] | 0% |
| CC(C)Nc1cc(-c2ccc3c(N)n[nH]c3c2)nc(N)n1 [GSK2221681] | 0% |
| Cl.Oc1cc(-c2nc(-c3ccccc3)[nH]c2-c2ccncc2)ccc1Cl [SB-386023] | 2% |
| Cc1n[nH]c2ccc(-c3cc(OC[C@@H](N)Cc4ccccc4)cnc3-c3ccoc3)cc12.O=C(O)C(F)(F)F.O=C(O)C(F)(F)F [GSK507358] | 36% |
| Cc1ccc2c(-c3ccncc3)c(-c3ccc(F)cc3)nn2c1.Cl [GW461484] | 0% |
| Cc1occc1-c1nc(N)c(OC[C@@H](N)Cc2c[nH]c3ccccc23)cc1-c1cc2c(C)n[nH]c2cn1 [GSK1660450] | 0% |
| NC(=O)c1cc(-c2ccccc2)cc2c(C3CCNCC3)c[nH]c12 [GSK301362] | 0% |
| Cc1cc2cn[nH]c2cc1-c1cccc2c(N)c(C(N)=O)nnc12 | 45% |
| O=C(NCCCN1CCOC1=O)c1cnc(NCc2cc(Cl)ccc2Cl)nc1NC1CCCC1 | 30% |
